We go through eleven compounds from PubChem BioAssay (Tox21).

Records with an inconclusive call do not appear. Active and inactive are the calls of the source. Calls follow the shape of the dose curve; as a rule, active = well fitted curve in the direction sought with a large enough effect in the repeat runs; inconclusive = weak or mixed curves; inactive = no such curve, though single readings can be large; an effect the other way counts as inactive or inconclusive.

For test [1], the target named is Cytochrome P450 2C19 (Homo sapiens) (UniProt P33261). Description: Cytochrome P450 Family 2 Subfamily C Member 19 (CYP2C19) small molecule antagonists: luciferase reporter qHTS assay (AID 1671197). Also: nearly all actives have a fitted effect of over 65% in size. Also: potency is read from the fitted curve at half-maximal effect. Conditions: P450-Glo CYP2C19 enzyme, luciferin luminescence, 1 h; series mostly up to 52.9 µM. Summed up:
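CYP2C19 P450-Glo, 1536-well qHTS. Cpd + enzyme/proluciferin substrate 10 min RT; + NADPH regen, 37C 1 h; stop with luciferin detection reagent, 20 min RT, luminescence (RLU). Pos ctrl ketoconazole.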
A general note: A reporter such as luciferase makes a cellular process visible.

Test [2] has as its target Cytochrome P450 1A2 (Homo sapiens) (UniProt P05177). Description: Cytochrome P450 Family 1 Subfamily A Member 2 (CYP1A2) small molecule antagonists: luciferase reporter qHTS assay (AID 1671199). Also: nearly all actives have a fitted effect of over 50% in size. Also: potency is read from the fitted curve at half-maximal effect. The settings on record: P450-Glo CYP1A2 enzyme, luciferin luminescence, 1 h; series mostly up to 53 µM. Summed up: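 Luminescence from luciferin formed by CYP1A2 from a proluciferin substrate, read 20 min after detection reagent. Compound was pre-incubated 10 min with enzyme-substrate, and reaction started with NADPH regeneration solution for 1 h at room temperature; furafylline control.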

Test [3] concerns the target Voltage-gated inwardly rectifying potassium channel KCNH2 (Homo sapiens) (UniProt Q12809). Description: Human Ether-a-go-go-Related Gene (hERG) channel small molecule antagonists: fluorescence cell-based qHTS assay (AID 1671200). Also: nearly all actives have a fitted effect of over 50% in size. Also: potency is read from the fitted curve at half-maximal effect. Conditions: hERG-U2OS cells, FluxOR thallium flux fluorescence; series mostly up to 76.8 µM. Summed up: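 hERG-U2OS cells plated overnight at 37 C, loaded with FluxOR II dye 1 h at RT in dark; after 10 min, thallium stimulus added. Fluorescence (480/540 nm) read kinetically for 2 min at 1 s intervals.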
In general terms: Block of hERG is tested as a sign of cardiac risk.

The target in test [4] is Cytochrome P450 3A4 (Homo sapiens) (UniProt P08684). The experiment in a line: Cytochrome P450 Family 3 Subfamily A Member 4 (CYP3A4) small molecule antagonists: luciferase reporter qHTS assay (AID 1671201). Also: nearly all actives have a fitted effect of over 50% in size. The settings on record: P450-Glo CYP3A4 enzyme, luciferin luminescence, 1 h; series mostly up to 115 µM. In short, it runs like this:
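P450-Glo CYP3A4 luminescent assay: compounds preincubated 10 min at room temperature with enzyme and proluciferin substrate, NADPH regeneration added, 1 h room-temperature reaction, stopped with luciferin detection reagent; luminescence read after 20 min. Ketoconazole positive control.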

Cytochrome P450 1A2 (Homo sapiens), sequence (P05177 whole entry, looked up): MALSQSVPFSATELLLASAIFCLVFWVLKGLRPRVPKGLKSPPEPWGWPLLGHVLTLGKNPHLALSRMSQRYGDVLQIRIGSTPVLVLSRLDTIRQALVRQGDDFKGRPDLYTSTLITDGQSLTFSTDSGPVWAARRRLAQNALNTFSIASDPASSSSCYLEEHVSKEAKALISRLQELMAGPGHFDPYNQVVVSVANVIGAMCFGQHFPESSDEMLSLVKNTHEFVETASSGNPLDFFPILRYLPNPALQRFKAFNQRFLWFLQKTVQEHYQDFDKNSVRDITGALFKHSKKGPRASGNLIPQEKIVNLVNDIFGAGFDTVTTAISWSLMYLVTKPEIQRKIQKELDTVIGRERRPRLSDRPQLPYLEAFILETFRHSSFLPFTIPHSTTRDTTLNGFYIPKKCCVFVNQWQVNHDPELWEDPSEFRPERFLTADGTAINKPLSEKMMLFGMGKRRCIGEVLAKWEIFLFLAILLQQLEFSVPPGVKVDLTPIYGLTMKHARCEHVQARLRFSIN
Cytochrome P450 2C19 (Homo sapiens), sequence (P33261 whole entry, looked up): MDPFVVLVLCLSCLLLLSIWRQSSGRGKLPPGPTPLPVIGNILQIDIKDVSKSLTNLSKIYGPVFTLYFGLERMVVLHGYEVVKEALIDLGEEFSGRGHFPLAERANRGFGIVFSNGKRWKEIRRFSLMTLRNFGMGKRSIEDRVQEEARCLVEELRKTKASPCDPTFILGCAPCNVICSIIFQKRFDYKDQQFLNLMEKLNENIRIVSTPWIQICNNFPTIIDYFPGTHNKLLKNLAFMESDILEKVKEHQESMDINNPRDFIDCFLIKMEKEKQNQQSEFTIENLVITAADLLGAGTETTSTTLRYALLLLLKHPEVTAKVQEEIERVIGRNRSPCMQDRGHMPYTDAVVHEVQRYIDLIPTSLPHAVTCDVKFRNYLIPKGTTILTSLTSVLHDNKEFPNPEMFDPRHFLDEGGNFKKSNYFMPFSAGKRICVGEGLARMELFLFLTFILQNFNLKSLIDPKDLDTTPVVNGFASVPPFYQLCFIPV
Voltage-gated inwardly rectifying potassium channel KCNH2 (Homo sapiens), sequence (Q12809 whole entry, looked up): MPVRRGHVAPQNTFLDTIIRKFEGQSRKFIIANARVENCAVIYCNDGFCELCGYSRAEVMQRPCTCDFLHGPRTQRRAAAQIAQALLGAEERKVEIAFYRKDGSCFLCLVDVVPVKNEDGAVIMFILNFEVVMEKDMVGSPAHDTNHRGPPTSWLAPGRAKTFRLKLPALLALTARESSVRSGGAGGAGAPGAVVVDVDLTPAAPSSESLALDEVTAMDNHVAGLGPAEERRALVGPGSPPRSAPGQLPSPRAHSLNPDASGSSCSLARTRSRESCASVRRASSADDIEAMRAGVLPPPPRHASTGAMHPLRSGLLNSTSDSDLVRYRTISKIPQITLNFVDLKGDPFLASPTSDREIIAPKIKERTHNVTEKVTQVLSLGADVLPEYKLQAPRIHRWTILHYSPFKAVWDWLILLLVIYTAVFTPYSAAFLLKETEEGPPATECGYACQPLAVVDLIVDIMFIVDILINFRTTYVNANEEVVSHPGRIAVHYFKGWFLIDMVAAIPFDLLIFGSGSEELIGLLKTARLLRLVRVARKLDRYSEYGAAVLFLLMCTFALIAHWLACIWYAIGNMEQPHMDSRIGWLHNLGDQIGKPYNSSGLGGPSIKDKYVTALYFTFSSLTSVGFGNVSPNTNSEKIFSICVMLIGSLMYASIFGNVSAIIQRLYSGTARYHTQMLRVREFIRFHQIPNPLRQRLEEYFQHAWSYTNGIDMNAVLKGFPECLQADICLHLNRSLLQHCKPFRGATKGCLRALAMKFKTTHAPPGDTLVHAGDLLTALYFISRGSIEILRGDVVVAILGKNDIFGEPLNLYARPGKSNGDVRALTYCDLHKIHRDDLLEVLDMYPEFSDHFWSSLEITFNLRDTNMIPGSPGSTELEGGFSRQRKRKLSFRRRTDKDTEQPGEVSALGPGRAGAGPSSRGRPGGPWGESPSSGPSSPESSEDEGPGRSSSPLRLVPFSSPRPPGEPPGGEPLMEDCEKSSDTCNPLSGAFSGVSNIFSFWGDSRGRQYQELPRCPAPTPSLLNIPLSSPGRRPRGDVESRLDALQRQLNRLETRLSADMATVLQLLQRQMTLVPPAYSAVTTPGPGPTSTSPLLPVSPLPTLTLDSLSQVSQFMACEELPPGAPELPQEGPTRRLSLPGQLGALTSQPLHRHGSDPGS
Cytochrome P450 3A4 (Homo sapiens), sequence (P08684 whole entry, looked up): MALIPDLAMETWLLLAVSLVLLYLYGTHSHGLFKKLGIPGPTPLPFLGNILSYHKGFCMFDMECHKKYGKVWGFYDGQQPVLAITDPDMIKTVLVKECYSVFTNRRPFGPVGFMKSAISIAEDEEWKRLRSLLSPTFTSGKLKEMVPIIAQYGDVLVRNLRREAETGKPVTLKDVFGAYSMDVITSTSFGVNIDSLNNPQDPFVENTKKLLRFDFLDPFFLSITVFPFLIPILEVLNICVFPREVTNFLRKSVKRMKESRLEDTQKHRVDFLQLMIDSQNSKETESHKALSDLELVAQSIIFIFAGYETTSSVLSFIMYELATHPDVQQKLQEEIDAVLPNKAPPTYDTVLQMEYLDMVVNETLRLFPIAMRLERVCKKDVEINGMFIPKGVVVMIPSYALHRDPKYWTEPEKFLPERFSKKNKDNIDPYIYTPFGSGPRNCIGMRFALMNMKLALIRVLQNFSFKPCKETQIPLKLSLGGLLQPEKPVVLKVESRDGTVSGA

Regarding `Nc1nc2ccc([N+](=O)[O-])cc2s1`, the values for the Potency in test [1] and in test [2] were 35.6 µM (active) and 9.74 µM (active), respectively. Besides, the Potency result in test [3] was “inactive”.
For `COc1ccccc1N1CCN(CCCCNC(=O)c2ccc(-c3ccc(C(C)=O)cc3)cc2)CC1`, the Potency entry in test [1], in test [2] and in test [4] was “inactive” throughout. Besides, in test [3], the Potency is 3.79 µM (active).
On to `O=C(O)C[C@H](NC(=O)OCc1ccccc1)C(=O)O`, for which the Potency entry in test [1], in test [2], in test [3] and in test [4] was “inactive” each time.
For the compound `CCC(=O)C1CC(C(C)C)CC=C1C` (centres undefined), the Potency in test [1] was 35.6 µM (active); in test [2], 63.3 µM (active). In addition, the Potency result in test [3] is “inactive”.
On the same counts, the results for `Clc1ccc(Nc2nnc(Cc3ccncc3)c3ccccc23)cc1` are 2.19 µM (active), 1.44 µM (active) and “inactive”.
In the same order, the values of `CCCCCCCCOc1ccc(C(=O)O)cc1` are 49.7 µM (active), “inactive” and “inactive”.
On the same counts, the results for `COC(=O)[C@H]1[C@H]2C[C@@H]3c4[nH]c5cc(OC)ccc5c4CCN3C[C@H]2C[C@@H](OC(=O)/C=C/c2ccc(O)c(OC)c2)[C@@H]1OC` are “inactive”, “inactive” and 0.848 µM (active).
For the compound `Cc1cccc(N(C)C(=S)Oc2ccc3c(c2)CCC3)c1`, the Potency was 1.74 µM (active) in test [1] and 10.2 µM (active) in test [2]. The Potency result in test [3] and in test [4] was “inactive” each time.
As for `C=Cc1ccc(S(=O)(=O)O)cc1`, the Potency result in test [1], in test [3] and in test [4] was “inactive” throughout. Moreover, the Potency in test [2] is 71 µM (active).
Turning to `CC(C)(C)C(=O)C(=O)O`, the Potency entry in test [1], in test [2], in test [3] and in test [4] was “inactive” each time.
`C=C1C[C@@]23CC[C@H]4[C@@](C)(CCC[C@@]4(C)C(=O)O[C@@H]4O[C@H](CO)[C@@H](O)[C@H](O)[C@H]4O)[C@@H]2CC[C@]1(O[C@@H]1O[C@H](CO)[C@@H](O)[C@H](O[C@@H]2O[C@H](CO)[C@@H](O)[C@H](O)[C@H]2O)[C@H]1O[C@@H]1O[C@H](CO)[C@@H](O)[C@H](O)[C@H]1O)C3`: the Potency result in test [1], in test [2], in test [3] and in test [4] was “inactive” in each case.
